Screening data as filed in PubChem BioAssay.
Sampled rows, rich in hits. Any-hit rate of the full collection: about 6.8%.
T cruzi growth-1 – T. cruzi intracellular proliferation inhibitors, primary screen, cell-based, beta-gal Tulahuen parasites, NIH3T3 host, luminescence | T. cruzi beta-gal in NIH3T3, GalScreen luminescence, 90 h | inhibition, % at 8.34 µM | 5.9% of 77,000 active;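 active means mean inhibition above about 93%, with at least 55% of replicates each passing it, limit read from the data, passing the limit was not always enough; inconclusive means only one of those two conditions holds; inactive means neither condition holds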
Pf Dd2 inh – P. falciparum Dd2 growth inhibitors, primary screen, SYBR Green fluorescence, single dose replicates. 72 h; hits give low values. activity change, % at 10 µM. 2.3% of 94,000 active; in the data active means activity change below about -80%; inconclusive means no clear call, values can overlap the other calls
C diff growth – C. difficile growth inhibitors, primary screen, HTS; Clostridium difficile clinical isolate growth, OD600, 24 h; hits give low values; growth activity, negative = inhibition, % at 16 µg/mL (by protocol); 0.25% of 86,000 active;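 active means mean growth activity at or below -80% and every replicate also at or below -80%; inconclusive means mean at or below -80% but some replicate above -80%; inactive means mean growth activity above -80%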;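 further: 0% = DMSO wells and -100% = levofloxacin 16 µg/mL wells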
T cruzi growth-2 – T. cruzi intracellular proliferation inhibitors, confirmation, cell-based, NIH3T3 host, beta-gal parasite, luminescence, cherry-pick | inhibition, % at 8.35 µM | 72% of 5,600 active | AID 651739, 2012 | T. cruzi beta-gal in NIH3T3, GalScreen luminescence, 90 h | shares compounds with T cruzi growth-1;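 active means mean replicate inhibition above about 95% and at least 55% of replicates individually reaching it, limit read from the data; inconclusive means only one of the two criteria is met; inactive means neither criterion is met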
T cruzi growth-3 – inhibitors of intracellular T. cruzi replication, confirmation, NIH3T3 host cells, beta-gal parasites, cherry-pick, set 2; shares compounds with T cruzi growth-1; T. cruzi beta-gal in NIH3T3, GalScreen luminescence, 90 h; inhibition, % at 2.09 µM; 21% of 5,600 active;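 active means mean inhibition above about 95%, with at least 55% of replicates also reaching it, limit read from the data; inconclusive means meets just one of the two conditions; inactive means meets neither condition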;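 further: plate controls were neutral control median for no effect and positive control median for full effect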
NIH3T3 tox – cytotoxicity in mouse NIH/3T3 fibroblasts, confirmation, cytotoxicity control for T. cruzi proliferation inhibitor project, cell-based, cherry-pick, single point; shares compounds with T cruzi growth-1; NIH/3T3 viability, CellTiter-Glo ATP luminescence, 90 h; cytotoxicity (signal decrease), % at 8.35 µM; 14% of 5,600 active;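 active means mean signal decrease across replicates above about 35% based on untreated-well scatter, with enough replicates individually passing, limit read from the data; inconclusive means no rule stated though some were filed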;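 further: 0% = median of neutral control wells and 100% = median of positive control wells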
3T3 cytotox 2 – NIH/3T3 fibroblast cytotoxicity, confirmation, cytotoxicity control, cell-based, cherry-pick, single point, set 2; NIH/3T3 viability, CellTiter-Glo ATP luminescence, 90 h; shares compounds with T cruzi growth-1; inhibition, % at 24.9 µM; 56% of 5,600 active;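 active means mean loss of cell viability signal at or above a set limit, and enough replicates individually reaching it; inconclusive means meets only the mean limit or only the replicate share; inactive means meets neither condition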;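 further: 0% = median of neutral control wells and 100% = median of positive control wells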
Starred values were filed as active, the others as inactive.

How did Cc1ccc(-c2ccc3c(c2)O[C@H](CN(C)Cc2cncnc2)[C@@H](C)CN([C@@H](C)CO)S3(=O)=O)cc1 do in these assays?
Pf Dd2 inh: -11.0; C diff growth: 0.5

How did C[C@@H]1CCCCO[C@H](CN(C)Cc2ccc(C(=O)O)cc2)[C@@H](C)CN([C@H](C)CO)C(=O)c2cc(NS(=O)(=O)c3cccs3)ccc2O1 do in these assays?
T cruzi growth-1: 4.5; Pf Dd2 inh: 12.8; C diff growth: 0.3

How did CN1c2ccc(-c3ccccc3)cc2[C@H]2[C@H](CCN2C(=O)Cc2ccccn2)[C@@H]1CO do in these assays?
T cruzi growth-1: 112.8*; Pf Dd2 inh: -3.3; C diff growth: 12.8; T cruzi growth-2: 103.0*; T cruzi growth-3: 59.1; NIH3T3 tox: -41.0; 3T3 cytotox 2: -11.1

How did COc1ccc(S(=O)(=O)N(C)C[C@H]2OCCCC[C@@H](C)Oc3ccc(NS(=O)(=O)c4ccccc4)cc3C(=O)N([C@H](C)CO)C[C@H]2C)cc1 do in these assays?
T cruzi growth-1: 115.3*; C diff growth: -10.8; T cruzi growth-2: 107.8*; T cruzi growth-3: 63.6; NIH3T3 tox: 7.3; 3T3 cytotox 2: -2.5

Results for O=S(=O)(Cc1ccccc1)N1CCCCN2[C@H](CO)[C@@H](c3ccc(-c4ccc(F)cc4)cc3)[C@@H]2C1 ?
T cruzi growth-1: 108.5*; Pf Dd2 inh: 0.3; C diff growth: 35.0; T cruzi growth-2: 108.1*; T cruzi growth-3: 52.5; NIH3T3 tox: 23.0; 3T3 cytotox 2: 102.4*

What do the screens show for `C[C@@H]1CCCCO[C@H](CN(C)S(=O)(=O)c2cn(C)cn2)[C@@H](C)CN([C@@H](C)CO)C(=O)c2cc(NS(=O)(=O)c3ccccc3)ccc2O1`?
T cruzi growth-1: 1.7; Pf Dd2 inh: 25.1; C diff growth: -0.4

What do the screens show for `CC(C)C#Cc1ccc2c(c1)O[C@H](CN(C)C(=O)C1CCCCC1)[C@@H](C)CN([C@@H](C)CO)S2(=O)=O`?
T cruzi growth-1: inconclusive; Pf Dd2 inh: -34.2; C diff growth: 29.8; T cruzi growth-2: 95.3*; T cruzi growth-3: 82.5; NIH3T3 tox: 7.0; 3T3 cytotox 2: 106.1*

Results for COc1cccc(C(=O)Nc2ccc3c(c2)C(=O)N(C)C[C@@H](OC)[C@@H](C)CN(CCc2ccccc2)[C@H](C)CO3)c1 ?
T cruzi growth-1: 61.4; Pf Dd2 inh: -29.9

How did C/C=C/c1ccc2c(c1)O[C@H](CN(C)C(=O)c1ccccc1)[C@H](C)CN([C@H](C)CO)S2(=O)=O do in these assays?
Pf Dd2 inh: -8.5; C diff growth: -3.4

Results for C[C@H](CO)N1C[C@H](C)[C@H](CN(C)S(=O)(=O)c2ccc(F)cc2)OCCCC[C@H](C)Oc2ccc(NC(=O)Nc3ccc4c(c3)OCO4)cc2C1=O ?
T cruzi growth-1: 105.6*; Pf Dd2 inh: -39.1; C diff growth: 0.5; T cruzi growth-2: 109.4*; T cruzi growth-3: 73.1; NIH3T3 tox: -2.8; 3T3 cytotox 2: 19.0

How did C[C@@H]1CCCCO[C@@H](CN(C)Cc2ccc3c(c2)OCO3)[C@@H](C)CN([C@H](C)CO)C(=O)c2cc(NC(=O)Nc3ccccc3)ccc2O1 do in these assays?
T cruzi growth-1: inconclusive; Pf Dd2 inh: 17.8; C diff growth: 24.8; T cruzi growth-2: 111.6*; T cruzi growth-3: 78.5; NIH3T3 tox: 19.8; 3T3 cytotox 2: 17.7

Results for C[C@@H](NC(=O)C[C@H]1C=C[C@H](NC(=O)CN2CCOCC2)[C@@H](CO)O1)c1ccccc1 ?
T cruzi growth-1: 24.2; Pf Dd2 inh: 15.3

What do the screens show for `COc1ccc(S(=O)(=O)N(C)C[C@H]2Oc3c(NC(=O)Nc4cccc5ccccc45)cccc3C(=O)N([C@@H](C)CO)C[C@@H]2C)cc1`?
T cruzi growth-1: 100.3*; Pf Dd2 inh: -39.5; C diff growth: 10.3; T cruzi growth-2: 111.8*; T cruzi growth-3: 43.9; NIH3T3 tox: -26.9; 3T3 cytotox 2: 9.9

How did C/C=C/c1ccc([C@H]2[C@@H](CO)N3CCCCN(S(=O)(=O)c4ccc(OC)cc4)C[C@@H]23)cc1 do in these assays?
T cruzi growth-1: 95.4*; Pf Dd2 inh: -15.4; C diff growth: 12.6; T cruzi growth-2: 110.7*; T cruzi growth-3: 69.0; NIH3T3 tox: -0.2; 3T3 cytotox 2: 55.2*

How did O=S(=O)(Cc1ccccc1)N1CCCCN2[C@H](CO)[C@H](c3ccc(C#Cc4ccccc4)cc3)[C@@H]2C1 do in these assays?
T cruzi growth-1: 106.2*; Pf Dd2 inh: -75.6; C diff growth: -4.6; T cruzi growth-2: 103.5*; T cruzi growth-3: 107.9*; NIH3T3 tox: 18.2; 3T3 cytotox 2: 65.9*

How did C[C@@H]1CN([C@H](C)CO)C(=O)c2cc(NC(=O)Nc3ccc(F)cc3)ccc2O[C@H]1CN(C)Cc1ccc(-c2ccccc2)cc1 do in these assays?
T cruzi growth-1: 47.9; Pf Dd2 inh: 8.6; C diff growth: 2.1

Results for Cc1ccccc1-c1ccc([C@@H]2[C@@H](CO)N3CCCCN(S(=O)(=O)c4ccc(F)cc4)C[C@H]23)cc1 ?
T cruzi growth-1: 78.2; Pf Dd2 inh: -13.0; C diff growth: 16.3

Results for CCC(=O)N1CC2(C1)[C@H](c1ccccc1)[C@H](CO)N2C(=O)c1ccccc1 ?
Pf Dd2 inh: -53.3; C diff growth: -2.4

What do the screens show for `C[C@H]1CN([C@@H](C)CO)C(=O)Cc2cc(NC(=O)Cc3cn(C)c4ccccc34)ccc2O[C@H]1CN(C)C(=O)Nc1cccc2ccccc12`?
T cruzi growth-1: 28.5; Pf Dd2 inh: -33.2; C diff growth: -1.9

How did C/C=C/c1ccc([C@@H]2[C@H](CO)N3CCCCN(S(=O)(=O)c4ccccc4)C[C@@H]23)cc1 do in these assays?
T cruzi growth-1: 68.8; Pf Dd2 inh: -64.0; C diff growth: -1.6

What do the screens show for `C/C=C/c1ccc2c(c1)O[C@@H](CN(C)Cc1cccnc1)[C@@H](C)CN([C@H](C)CO)S2(=O)=O`?
T cruzi growth-1: 82.8; Pf Dd2 inh: -1.2; C diff growth: 1.2

How did C[C@@H]1CCCCO[C@H](CN(C)C(=O)CCC(F)(F)F)[C@@H](C)CN([C@@H](C)CO)C(=O)c2cc(NS(C)(=O)=O)ccc2O1 do in these assays?
T cruzi growth-1: 44.9; Pf Dd2 inh: -5.7; C diff growth: -2.8

What do the screens show for `CCC(=O)N1CC2(CN(Cc3cccnc3)C2)c2c(n(C)c3cc(OC)ccc23)[C@H]1CO`?
Pf Dd2 inh: -7.7; C diff growth: -11.1

What do the screens show for `Cc1noc(C)c1S(=O)(=O)N(C)C[C@@H]1OCCCC[C@@H](C)Oc2ccc(NC(=O)Nc3cccc4ccccc34)cc2C(=O)N([C@H](C)CO)C[C@@H]1C`?
T cruzi growth-1: 59.2; Pf Dd2 inh: -51.2; C diff growth: -6.2
